Measured values from publication PMC5540273 (PLoS ONE, 2017).

tested on: RPS6KA4(Kin.Dom.1-N-terminal); settings: concentration: 1 μM, replicates: in singlicate; n = 1
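Also: KINOMEscan kinase panel screen.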

Compound	%Inh [%]
COc1cccc(-c2ccc3c(NC(=O)C4CC4)n[nH]c3n2)c1 [SB-710903]	2
Oc1cc(Nc2ccnc3cc(I)ccc23)ccc1F [GW552771]	0
COc1cc2c(cc1OCCN1CCNCC1)ncc1c3ccc(C#N)cc3[nH]c21	0
CCS(=O)(=O)c1ccc(OC)c(Nc2nccc(-c3c(-c4cccc(NC(=O)c5c(F)cccc5F)c4)nn4ncccc34)n2)c1 [GSK326180]	16
Cc1cccc(Nc2nc(N[C@H]3CCNC3)ncc2C(N)=O)c1.Cl [GSK2197149]	0

tested on: RPS6KA4(Kin.Dom.2-C-terminal); settings: concentration: 1 μM, replicates: in singlicate; n = 1

Compound	%Inh [%]
COc1cc(Nc2nccc(N3CCC(NC(=O)Nc4cccc(C(C)=O)c4)C3)n2)cc(OC)c1OC (stereo not drawn) [GSK1379753]	0
COc1cc(Nc2nccc(-c3c(-c4cccc(NC(=O)c5c(F)cccc5F)c4)nn4ncccc34)n2)cc(OC)c1OC [GSK327238]	0
O=C(Nc1n[nH]c2nc(-c3ccc(O)cc3)ccc12)C1CC1 [SB-710363]	99.5
O=c1[nH]cc(-c2ccc(N3CCOCC3)cc2)c2sc(-c3cn[nH]c3)cc12 [GSK2276055]	0
O=C(Nc1cccc(-c2nn3ccccc3c2-c2ccnc(Nc3cccc(F)c3)n2)c1)c1c(F)ccc(F)c1Cl [GSK357952]	0
CC(C)c1nc(-c2cccc(NS(=O)(=O)c3c(F)cccc3F)c2F)c(-c2ccnc(Nc3ccc(N4CCOCC4)nc3)n2)s1 [GSK2008607]	0
CC(=O)N1CCN(c2ccc(Nc3nccc(-c4sc(C(C)C)nc4-c4cccc(NS(=O)(=O)c5cccc(Cl)c5)c4)n3)cn2)CC1 [GSK1660437]	0
O=C(Nc1cccc(-c2nn3ncccc3c2-c2ccnc(Nc3ccccc3)n2)c1)c1c(F)cccc1F [GSK198271]	0
Cl.c1ccc(-c2ccc3c(Nc4ccc5[nH]ncc5c4)ccnc3c2)nc1 [GW440137]	0
Cn1cc(-c2[nH]c3cc(NC(=O)[C@H](N)C4CCCCC4)cc4c3c2C=NNC4=O)cn1	96.2
CNC(=O)c1ccccc1Nc1nc(Nc2ccc(N3CCOCC3)cc2)ncc1Cl.Cl [GSK1576028]	0
c1ccc(-c2cnc3nccnn23)cc1 [AH20685]	0
CN(C)S(=O)(=O)c1cc(-c2ccc3nccc(-c4cccc(S(N)(=O)=O)c4)c3c2)cnc1N [GSK1669921]	0
COc1cccc(NC(=O)NC2CCN(c3ccnc(Nc4cc(OC)c(OC)c(OC)c4)n3)C2)c1 (stereo not drawn) [GSK1379763]	0
C[C@@H](Oc1cc(-n2cnc3cc(-c4ccnc(NCCS(C)(=O)=O)c4)ccc32)sc1C(N)=O)c1ccccc1Cl [GSK907232]	0
Fc1ccc(-c2ncn(C3CCNCC3)c2-c2ccnc(Oc3ccc(-c4ccccc4)cc3)n2)cc1 [SB-245391]	0
COc1cccc(C(=O)Nc2cccc(Oc3ccc4nc(NC(=O)C5CC5)cn4n3)c2)c1	10
Nc1ncc(-c2cccnc2)c2scc(-c3ccc4c(c3)CCN4C(=O)Cc3ccccc3)c12 [GSK683281]	0
Cc1occc1-c1ncc(OC[C@@H](N)Cc2c[nH]c3ccccc23)cc1-c1ccc2[nH]nc(C)c2c1.O=C(O)C(F)(F)F [GSK682037]	0
Nc1n[nH]c2cnc(-c3ccccc3)cc12 [SB-642124]	71
Cc1ccc(S(=O)(=O)Nc2ccc(Nc3nccc(Nc4cccc5[nH]ncc45)n3)cc2)cc1 [GSK581271]	0
c1ccc(-c2n[nH]cc2Nc2ccnc3ccccc23)nc1 [GW694077]	56
COc1ccc(Nc2nccc(NCCNC(=O)c3cc4ccccc4s3)n2)cc1 [GSK1379896]	0
Cc1ccc(F)c(C(=O)Nc2cccc(-c3nn4ccccc4c3-c3ccnc(Nc4cccc(F)c4)n3)c2)c1F [GSK361061]	0
CC(C)(C)c1ccc2nccc(Nc3cccc(O)c3)c2c1 [GW856795]	0
COc1cc(Nc2ncc3c(C)nc(-c4cc5ccccc5[nH]4)n3n2)cc(OC)c1OC [GW869516]	0
COC(=O)Nc1nc2ccc(Oc3ccc(NC(=O)Nc4cc(C(F)(F)F)ccc4F)cc3)cc2n1C.Cl [GW692089]	0
CCCCc1nn2ncccc2c1-c1ccnc(Nc2ccc(N3CCN(C)CC3)cc2)n1 [GW684941]	0
